Most compounds without a hit are left out; they make up all but 1.8% or so of the library.
Fam108B counter – mouse Fam108B serine hydrolase inhibitors, primary screen, counter-screen for RBBP9 inhibitor project, biochemical, fluorescence polarization. hit rate 0.33% among 300,000. recombinant Fam108B, FP-Rh probe fluorescence polarization. AID 1947, 2009. inhibition, % at 9.51 µM;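 active = inhibition above the screen mean inhibition plus 3 SD, computed separately per campaign, cut at about 18% in these data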;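 note: inhibitors lower polarization as less probe binds the enzyme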
PME-1 inh – PME-1 inhibitors via competitive probe labeling, primary screen, biochemical, fluorescence polarization, FP-Rh probe, HTS | Protein phosphatase methylesterase 1 (Homo sapiens), Q9Y570 | recombinant PME-1 | inhibition, % at 5.9 µM | hit rate 0.53% among 320,000 | AID 2130, 2009;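 active = inhibition above the campaign mean of all compounds plus 3 SD, cut at about 26% in these data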;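 note: competitive labeling of PME-1 active site by serine hydrolase directed probe; inhibitors block probe labeling so polarization falls and inhibition rises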
LYPLA1 inh – LYPLA1 inhibitors, primary screen, counter-screen for PME1 inhibitor project, biochemical, fluorescence polarization, FP-Rh probe ABPP. Acyl-protein thioesterase 1 (Homo sapiens), O75608. recombinant LYPLA1. inhibition, % at 5.9 µM. hit rate 0.16% among 320,000. AID 2174, 2009;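 active = inhibition above the mean of all tested compounds plus 3 SD, set per campaign, cut at about 14% in these data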;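 note: inhibitors block serine hydrolase probe labeling of LYPLA1 so polarization falls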
Target sequence (O75608 whole entry, looked up): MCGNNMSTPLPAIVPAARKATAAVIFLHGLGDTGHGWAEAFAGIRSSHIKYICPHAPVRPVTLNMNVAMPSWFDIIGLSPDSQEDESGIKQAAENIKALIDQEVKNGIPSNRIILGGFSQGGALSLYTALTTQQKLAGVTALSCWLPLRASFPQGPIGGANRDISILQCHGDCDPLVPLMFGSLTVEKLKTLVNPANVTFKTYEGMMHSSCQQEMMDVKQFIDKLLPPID
LYPLA2 counter – LYPLA2 inhibitors, primary screen, counter-screen for PME1 inhibitor project, biochemical, fluorescence polarization, FP-Rh probe ABPP | AID 2177, 2009 | hit rate 0.38% among 320,000 | inhibition, % at 5.9 µM | Acyl-protein thioesterase 2 (Homo sapiens), O95372 | recombinant LYPLA2;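 active = inhibition above the screen-wide mean plus 3 SD, limit set per campaign, cut at about 26% in these data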
Target sequence (O95372 whole entry, looked up): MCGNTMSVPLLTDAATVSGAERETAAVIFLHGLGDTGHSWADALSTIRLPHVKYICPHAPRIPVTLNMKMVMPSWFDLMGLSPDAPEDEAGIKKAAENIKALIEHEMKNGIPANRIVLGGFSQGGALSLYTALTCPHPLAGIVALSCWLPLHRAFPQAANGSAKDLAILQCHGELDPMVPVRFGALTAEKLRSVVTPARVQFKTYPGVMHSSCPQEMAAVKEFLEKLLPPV
GSTO1 inh – inhibitors of recombinant GSTO1, primary screen, counter-screen for RBBP9 inhibitor project, biochemical, fluorescence polarization; inhibition, % at 5.96 µM; hit rate 1.1% among 300,000; activity-based probe fluorescence polarization; AID 1974, 2009;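 active = inhibition above the campaign mean inhibition plus 3 SD, cut at about 35% in these data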
PAD4 FP inh – human PAD4 inhibitors, primary screen, biochemical, fluorescence polarization, 1536-well format; recombinant PAD4, RCA probe fluorescence polarization; inhibition, % at 6.36 µM; hit rate 0.41% among 330,000;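 active = percent inhibition above a cutoff equal to the mean of all tested compounds plus 3 SD, cut at about 15% in these data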
PAD4 FP conf – human PAD4 inhibitors, confirmation, biochemical, fluorescence polarization; hit rate 28% among 1,200; inhibition, % at 6.36 µM; recombinant PAD4, RCA probe fluorescence polarization; shares compounds with PAD4 FP inh;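 active = mean inhibition across replicates above the hit cutoff set by the earlier primary screen, cut at about 15% in these data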;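 note: inhibitors block active-site labeling by the probe so polarization falls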
Numbers stand for hits; – = inactive; · = no result given.

SMILES	Fam108B counter	PME-1 inh	LYPLA1 inh	LYPLA2 counter	GSTO1 inh	PAD4 FP inh	PAD4 FP conf
Cc1cc(O)c(C=Nc2ccc(N3CCOCC3)cc2)c(C)c1Cl	–	–	–	–	–	28	–
C/C(=N\Nc1ccc(S(N)(=O)=O)cc1[N+](=O)[O-])c1cccnc1	–	–	–	–	–	–	·
Cc1cc(C)c(C)c(S(=O)(=O)N2CCC(C(=O)Nc3ccncc3)CC2)c1C	–	–	–	–	–	–	·
Cc1cc2nc3c(=O)[nH]c(=S)[nH]c3nc2cc1NC(=O)C(F)(F)F	–	–	–	–	–	41	39
COC(=O)N/N=C1/C/C(=N\NC(=O)OC)c2ccccc21	–	–	–	–	–	21	–
Cc1cc2oc(=O)sc2cc1NS(=O)(=O)c1ccccc1	–	–	–	–	–	20	–
Cc1cc2oc(=O)sc2cc1NS(=O)(=O)c1cccc2cccnc12	–	–	–	–	–	34	19
CN(C(=O)c1ccc(NC(=O)Cc2cccc(NC(=O)C3CCCN(C(=O)C4CCCCC4)C3)c2)cc1)C1CCCC1 (stereo unspecified)	·	–	–	–	·	–	·
Nn1c(SCC(=O)Nc2nc3ccccc3s2)nncc1=O	–	–	–	–	–	22	39
CCCCCC(=O)N(Cc1ccccc1)c1c(N)n(CCOC)c(=O)[nH]c1=O	–	–	–	–	–	38	–
Cc1ccc(NC(=O)c2cccc(S(=O)(=O)N3CCN(c4ccc(F)cc4)CC3)c2)nc1	–	–	–	–	–	–	·
CC1CC(=O)Nc2ccccc2N1C(=O)CSc1nnnn1C (stereo unspecified)	·	·	·	·	·	–	·
Nc1ccccc1O	·	–	–	–	·	15	–
CCC1Cc2c(nc(N)c3c(N)nc(N4CCCCC4)c(C#N)c23)O1 (stereo unspecified)	–	–	–	–	–	–	·
CCC(=O)N1CCc2cc(Br)cc(S(=O)(=O)N3CCC(C(=O)NC(C)C)CC3)c21	–	–	–	–	–	–	·
C=CCN1C=C2C(=O)C(C)(OC(=O)c3cccs3)C(=O)C=C2C=C1CCCC(=O)OC (stereo unspecified)	–	–	–	–	–	–	·
CCN1C=C(Cc2ccc(OC)cc2)C2=C(C1)C(c1ccc(OC)cc1)C(C#N)=C(N)O2 (stereo unspecified)	–	–	–	–	–	41.7	–
CC(C)N(C)S(=O)(=O)c1ccc(NC(=O)CSC(=S)N2CCCC2)cc1	–	–	–	–	–	–	·
NS(=O)(=O)c1ccc(N/C=C\C(=O)c2ccc(F)cc2)cc1	–	–	–	–	–	–	·
Cc1ccc(SCc2cc(=O)n(C)[nH]2)cc1	–	–	–	–	53	24	–
O=C(N/N=C/c1cn(-c2cccs2)nc1-c1ccccc1)c1ccccc1Br	–	–	–	–	–	–	·
CC(=O)N1CCN(c2ccc(NS(=O)(=O)c3ccc(C)cc3)cc2)CC1	–	–	–	–	–	24.0	–
Cc1cc(C)c(C)c(S(=O)(=O)N2CCC(C(=O)N3CCCC3)CC2)c1C	·	–	–	–	·	58	–
Cc1ccc(N=Cc2c(O)ccc3ccccc23)cc1F	–	–	–	–	–	–	·
CC(C)NC(=O)Nc1cccc2c1O[C@H](CN(C)S(C)(=O)=O)[C@@H](C)CN([C@H](C)CO)C2=O	·	·	·	·	·	–	·
SMILES	Fam108B counter	PME-1 inh	LYPLA1 inh	LYPLA2 counter	GSTO1 inh	PAD4 FP inh	PAD4 FP conf
Cc1ccc(NCc2ccccc2OCc2ccccc2F)cc1	–	–	–	–	–	–	·
COc1cc2oc(=O)ccc2cc1[C@H](O)[C@@H](O)C(C)(C)O	·	–	–	–	·	45	–
COc1cccc(NC(=O)c2ccccc2-c2ccccc2C(=O)O)c1	–	–	–	–	–	18	–
CCC(CN(C)C)Oc1cc(NCc2ccccc2)c2ncn(C(C)C)c2c1 (stereo unspecified)	·	·	·	·	·	38	–
CCc1ccc(S(=O)(=O)Nc2ccccn2)cc1	–	–	–	–	–	–	·
O=C(NCCCO)c1nnc(Cc2c(F)cccc2Cl)o1	–	–	–	–	–	49.9	–
CCCC(=O)Nc1ccc(Br)c(Cl)c1	–	–	–	–	–	15	–
